Hits are enriched below; roughly 2.8% of the tested compounds scored in any of these assays.
PglD inh = inhibitors of Campylobacter jejuni PglD acetyltransferase | AID 602405 | hit rate 0.098% among 360,000 | purified PglD enzyme, DTNB colorimetric CoA detection | inhibition, % at 12.5 µM; in the data active = inhibition above about 16%, passing the limit was not always enough
CDK5 p35 inh = inhibitors of human CDK5/p35 kinase. Q00535+Q15078. Recombinant CDK5/p35, ADP-Glo luminescence, 60 min. inhibition, % at 10 µM. hit rate 0.01% among 330,000;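 active = highest replicate inhibition of at least 50% and at least 75% of replicates reaching 50%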;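 also: plate controls were DMSO neutral control for no effect and GW8510 at 10 µM for full effect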
Target sequence (Q00535 whole entry, looked up): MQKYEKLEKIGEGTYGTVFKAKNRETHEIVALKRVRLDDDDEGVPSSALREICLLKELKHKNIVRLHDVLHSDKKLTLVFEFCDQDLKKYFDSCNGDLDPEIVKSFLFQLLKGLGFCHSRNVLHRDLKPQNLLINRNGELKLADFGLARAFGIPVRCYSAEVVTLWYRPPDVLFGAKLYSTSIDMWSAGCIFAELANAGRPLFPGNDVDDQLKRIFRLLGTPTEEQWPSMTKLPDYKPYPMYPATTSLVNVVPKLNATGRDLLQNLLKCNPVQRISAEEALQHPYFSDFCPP
Target sequence (Q15078 whole entry, looked up): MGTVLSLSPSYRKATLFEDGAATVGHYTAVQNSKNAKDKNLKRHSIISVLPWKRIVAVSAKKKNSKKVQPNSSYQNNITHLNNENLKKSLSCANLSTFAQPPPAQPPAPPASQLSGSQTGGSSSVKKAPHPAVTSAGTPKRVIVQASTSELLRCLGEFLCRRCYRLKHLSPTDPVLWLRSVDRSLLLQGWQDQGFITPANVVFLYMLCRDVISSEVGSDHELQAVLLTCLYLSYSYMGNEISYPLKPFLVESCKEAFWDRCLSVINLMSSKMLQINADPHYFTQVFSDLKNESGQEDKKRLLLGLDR
dFosB act = enhances mouse delta FosB homodimer DNA binding. AID 493131. activation, % at 25 µM. purified delta FosB, TAMRA-CDK5 oligo fluorescence polarization; percent of positive-control signal above neutral wells. P13346. hit rate 0.99% among 340,000;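 active = mean activation above about 17%, with every replicate also reaching it, limit read from the data, passing the limit was not always enough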
FGF22 binding = FGF22 (human) thermal shift binding | activity (Tm shift, normalised), % at 9.99 µM | hit rate 1.5% among 340,000 | Q9HCT0 | recombinant FGF22 thermal shift, SYPRO orange fluorescence; percent of sucrose octasulfate shift, DMSO zero;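 active = mean Tm shift, scaled 0 neutral to 100 positive control, at about 1.3% or above, every replicate too, limit read from the data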
SIRT5 block = inhibitors of human sirtuin-5 desuccinylase. Q9NXA8. Purified SirT5, succinyl-peptide AMC, trypsin-coupled fluorescence. inhibition, % at 15 µM. hit rate 1.1% among 330,000. AID 652115; in the data active = inhibition above about 15%
PvdQ inh = blocks Pseudomonas aeruginosa PvdQ acylase activity | inhibition, % at 10 µM | hit rate 0.063% among 340,000 | purified PvdQ acylase, fluorescence plate reader | AID 488965; in the data active = inhibition above about 30%, passing the limit was not always enough;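 also: 0% = vehicle neutral wells and 100% = reference inhibitor wells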
Active calls of the source: *; · = no result given.

SMILES | PglD inh | CDK5 p35 inh | dFosB act | FGF22 binding | SIRT5 block | PvdQ inh
O=C(C[C@@H]1C=C[C@@H](NS(=O)(=O)c2ccc(F)cc2)[C@H](CO)O1)N1CCN(c2ccccc2)CC1 | 1 | · | · | 0 | 4 | ·
O=C(Nc1ccccc1)SC1CCCCC1 | 1 | 1 | 2 | 43* | · | -5
C[C@@H]1CN([C@@H](C)CO)C(=O)c2cccc(NC(=O)c3ccc(-c4nccs4)cc3)c2O[C@H]1CN(C)S(=O)(=O)c1cn(C)cn1 | -2 | · | · | 0 | 0 | ·
COc1cccc(C(=O)c2c[nH]c(C(=O)NCCCN3CCOCC3)c2)c1 | · | -1 | -7 | 43* | -1 | -12
CC(C)C[C@H](NS(=O)(=O)c1ccc(F)cc1F)C(=O)N1CCC[C@H]1C(=O)NCc1ccccc1 | · | · | · | 0 | 23* | ·
O=C(NCCc1ccccc1)c1c(F)cccc1F | -1 | 0 | 2 | 43* | -1 | -13
C[C@@H]1CN([C@@H](C)CO)C(=O)c2cccc(NC(=O)c3ccc(-c4nccs4)cc3)c2O[C@@H]1CN(C)Cc1ccc(C(F)(F)F)cc1 | 0 | · | · | -1 | 26* | ·
Cc1cccc(NC(=S)NC23CN4CN(CN(C4)C2)C3)c1C | · | 0 | 0 | 44* | -1 | -6
C/C=C/c1ccc([C@@H]2[C@H]3CN(S(=O)(=O)c4ccc(F)cc4)CCCCN3[C@H]2CO)cc1 | 1 | · | · | 0 | 16* | ·
OCCNC(=S)Nc1ccc(Cl)c(Cl)c1 | 4 | 2 | 5 | 1.4* | 0 | -5
CC(C)OC(=O)C[N+](C)(C)CCN1C(=O)C2C(c3ccccc3)C=CC(c3ccccc3)C2C1=O (configuration not stated) | · | 1 | -9 | 0 | 26* | -6
COc1ccc(S(=O)(=O)N2CCCOC2CNC(=O)C(=O)NCCCn2ccnc2)cc1 (configuration not stated) | -2 | -2 | -3 | 44* | 1 | -6
CC(=O)OCC(=O)Nc1ccc(Br)c(C)c1 | · | 1 | 5 | 43* | 0 | 1
Cn1c(=O)n(Cc2ccc(Cl)cc2)c(=O)c2c1nc1n2CCN1Cc1ccco1 | -3 | 1 | -7 | · | · | -11
N#C/C(=C(/O)c1ccc([N+](=O)[O-])cc1)c1nc2ccccc2[nH]1 | -6 | · | · | 0 | -5 | ·
O=C(O)C1=C[C@@H](c2ccc3c(c2)Cc2ccccc2-3)C[C@@H](OCc2ccc(CO)cc2)O1 | 1 | · | · | 0 | -9 | ·
CC1CN(S(=O)(=O)c2ccc(CN3C(=O)c4cccnc4C3=O)s2)c2ccccc2O1 (configuration not stated) | 1 | -3 | -6 | -1 | 24* | -6
C[n+]1c(-c2ccccc2)cc2c(=Cc3ccccc3)c3ccccc3n21 | · | 3 | -1 | -1 | · | -17
CCN(CC)CCNC(=O)c1ccc(NC(=O)/C=C/c2ccc3ccccc3n2)cc1 | 2 | 0 | -32 | 1.6* | 0 | 11
COc1ccc(C#Cc2cnc3c(c2)C(=O)N([C@H](C)CO)C[C@H](C)[C@H](CN(C)C)O3)cc1 | 2 | · | · | 0 | 0 | ·
Cc1noc(C)c1S(=O)(=O)Nc1ccc2c(c1)CC(=O)N([C@@H](C)CO)C[C@H](C)[C@@H](CN(C)C(=O)NC1CCCCC1)O2 | 4 | · | · | 0 | -2 | ·
COC(=O)C(CC#Cc1ccc2c(c1)[C@]1(C(=O)N2)[C@H](C(=O)NC[C@H](O)c2ccccc2)[C@H]2C(=O)O[C@H](c3ccccc3)[C@H](c3ccccc3)N2[C@@H]1c1ccccc1OCCO)C(=O)OC | -2 | · | · | 0 | 19* | ·
Cc1cccc(NC(=O)CSc2nnc(-c3ccc(S(=O)(=O)N4CCCC4)cc3)o2)c1 | 1 | 0 | -2 | 0 | -1 | -12
O=C(COC(=O)/C=C/c1ccc(F)cc1)NCc1ccco1 | -1 | 2 | -5 | 43* | 0 | -9
O=C(CN1CC(=O)Nc2ccccc21)NCCc1ccc(Cl)cc1Cl | · | 2 | -4 | 44* | -3 | -13
SMILES | PglD inh | CDK5 p35 inh | dFosB act | FGF22 binding | SIRT5 block | PvdQ inh
c1ccc(COc2cccc(-c3cc4nc(NCCc5ccncc5)ccn4n3)c2)cc1 | 4 | · | · | 0 | 19* | ·
CC(=O)Nc1ccc(N2C(=O)CSC2c2cccc([N+](=O)[O-])c2)cc1 (configuration not stated) | · | 2 | -2 | 44* | -1 | -5
C[C@@H]1CN([C@@H](C)CO)C(=O)c2cccc(NC(=O)c3ccc(-c4nccs4)cc3)c2O[C@H]1CN(C)C(=O)Nc1ccc(C(F)(F)F)cc1 | 3 | · | · | 0 | 10 | ·
CCCCCCCCN1C(=O)[C@H](CC(=O)NCCCN2CCCC2=O)C[C@@]2(C(=O)OC)CC(C)(C)CC=C12 | · | · | · | 0 | 19* | ·
Cc1cc(C)c2c(N)c3cccc(C)c3nc2n1 | · | -1 | 49* | 0 | -28 | -12
O=C(NNC(=O)C1CC1)c1ccc(-c2ccccc2)cc1 | -4 | -1 | -3 | 0 | -13 | -2
Cc1ccc(-n2c(C)nc3ccsc3c2=O)cc1 | -18 | 0 | -3 | 0 | -37 | 3
CN1CCN(c2ccc(CNC(=O)C3Cc4c(-c5ccc(Cl)cc5)ccnc4O3)cc2)CC1 (configuration not stated) | -5 | · | · | 43* | · | ·
C[C@H]1CCCCO[C@H](CN(C)C(=O)Nc2ccc(F)cc2)[C@@H](C)CN([C@@H](C)CO)C(=O)c2cc(NC(=O)Nc3ccc(C(F)(F)F)cc3)ccc2O1 | -5 | · | · | 1.6* | -3 | ·
C[C@@H]1CN([C@H](C)CO)S(=O)(=O)c2ccc(-c3ccccc3F)cc2O[C@@H]1CN(C)C(=O)C1CC1 | 3 | · | · | 0 | 1 | ·
CCOc1cc(C(=O)Nc2ccccc2N2CCOCC2)ccc1OCC(=O)N1CCCCC1 | · | 0 | -7 | 0 | 0 | -11
COc1cc(/C=C(\C#N)C(=O)c2ccc(O)c(O)c2)cc(I)c1O | -4 | -5 | -10 | 0 | 20* | -4
COc1ccc(C(=O)NC(=S)NCC2CCCO2)cc1 (configuration not stated) | 1 | 2 | -4 | · | · | -5
CN(C)S(=O)(=O)c1ccc(Cl)c(NC(=O)CSc2nnnn2-c2ccc(O)cc2)c1 | · | -2 | -7 | 0 | 0 | -11
C[C@H](CO)N1C[C@H](C)[C@@H](CN(C)Cc2ccc(C(=O)O)cc2)Oc2ccc(NS(=O)(=O)c3ccccc3)cc2CC1=O | · | · | · | 0 | 3 | ·
C[C@H](CO)N1C[C@H](C)[C@@H](CN(C)Cc2ccc(O)cc2)OCc2ccccc2-c2c(n(C)c3ccccc23)C1=O | · | · | · | 0 | -2 | ·
CC(C)NC(=O)Nc1ccc2c(c1)C(=O)N([C@H](C)CO)C[C@H](C)[C@H](CN(C)C)OCCCC[C@H](C)O2 | 0 | · | · | 0 | 6 | ·
COc1ccc2c3c([nH]c2c1)[C@@H](CO)N(Cc1cc(F)ccc1F)CC31CCN(C(C)=O)CC1 | · | · | · | 0 | · | ·
O=S(=O)(N[C@@H]1CC[C@@H](CCn2cc(Cc3ccccc3)nn2)O[C@H]1CO)c1ccccc1F | -3 | · | · | 1 | 20* | ·
COc1ccc2cc3c(N)nn(C(=O)Cc4ccc(Cl)cc4)c3nc2c1 | 0 | 1 | 0 | 0 | -1 | -10
O=C(COC(=O)c1ccccn1)Nc1ccccc1OC(F)F | · | 0 | -6 | 43* | -2 | -6
Cc1nn(-c2ccccc2)c2[nH]c(=O)cc(C(F)(F)F)c12 | 2 | -1 | -2 | 42 | 76* | -12
